Assay results: PubChem BioAssay AID1578 (Sanford-Burnham Center for Chemical Genomics, 2009)
The campaign covered roughly 290,000 compounds. About 3,000 (1%) were called active. This is one part of a sample in which actives are shown more often than they occur. No stated cut-off is given here; in the data, active means inhibition mostly above about 36% (no sharp cut-off); inactive means mostly below about 34%.

test: NOD1 signaling inhibitors, primary screen, cell-based, luminescence, uHTS (AID 1578); conditions: NOD1-driven NF-kB luciferase reporter cells, at 4 µM, hits give high values;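 further: HEK-293T reporter cells stimulated with the NOD1 agonist gamma-tri-DAP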

| Compound | inhibition |
| --- | --- |
| COCCN(Cc1cc2cc(C)ccc2n2nnnc12)C(=S)Nc1ccccc1C | 52.2% (active) |
| Cc1cc(C)cc(Oc2ccc(N)cc2)c1 | -28.1% (inactive) |
| CCOc1ccc(NC(=O)CCNS(=O)(=O)c2ccc3c(c2)oc(=O)n3C)cc1 | -14.8% (inactive) |
| COc1cc2c(c(O)c1OC)-c1c(cc(OC)c(OC)c1OC)C[C@@H](C)[C@@H](C)C2 | 1.8% (inactive) |
| CCC(=O)Nc1nc2ccccc2n1CCN(C)C | -15.3% (inactive) |
| CCOC(=O)C1=C(O)c2ccccc2C(=O)/C1=C\c1ccc(CC)cc1 | 15.2% (inactive) |
| O=C(/C(=N\Nc1ccc(Br)cc1)Sc1nnnn1-c1ccccc1)c1ccccc1 | -15% (inactive) |
| C=CCN=C1NN=C(c2cc(C)n(CC=C)c2C)CS1 | 85.5% (active) |
| CCCn1c(=O)c(C(=O)Nc2cnccn2)c(O)c2ccccc21 | -22.7% (inactive) |
| O=C(NCc1nc(-c2ccc(C(F)(F)F)cc2)no1)Nc1ccc(F)cc1F | 3.8% (inactive) |
| COc1ccccc1COC(=O)Nc1c(C)nn(C)c1Cl | 10.8% (inactive) |
| Cc1ccc2nc(NCC(=O)NN)nc(-c3ccccc3)c2c1 | -11.2% (inactive) |
| O=[N+]([O-])c1ccc(Cl)c(/C=N/n2c(COc3ccccc3)n[nH]c2=S)c1 | -22% (inactive) |
| COc1ccc(NC(=O)c2cc(S(=O)(=O)N3CCOCC3)cn2C)c(OC)c1 | -19% (inactive) |
| CCOC(=O)C(=Cc1cn(C)c2ccc(S(=O)(=O)N(C)C)cc12)C(=O)OCC | 29.1% (inactive) |
| COc1ccc(/C=N/Nc2nncn2N)cc1Br | -19.1% (inactive) |
| O=c1c(Cc2ccc(F)cc2)c(O)ccn1C1CCCCC1 | -17.4% (inactive) |
| CN1CC(=O)N(CC(=O)Nc2cc(Cl)cc(Cl)c2)C1=O | -17.3% (inactive) |
| CCCCNC(=O)CCn1c(=O)c2ccccc2n(CC(=O)N2CC(C)CC(C)C2)c1=O (centres undefined) | 21.3% (inactive) |
| COc1cc(-c2noc(C)c2-c2ccc3[nH]ccc3c2)cc(OC)c1OC | 33.3% (inactive) |
| Cc1nn(C)cc1/C=C/C(=O)c1cccs1 | 112% (active) |
| Cc1cc(C(=O)N2CCN(Cc3ccccc3)CC2)ccc1[N+](=O)[O-] | 0.5% (inactive) |
| O=C(NCc1ccncc1)C(=O)Nc1nc(C23CC4CC(CC(C4)C2)C3)cs1 | -11.3% (inactive) |

| Compound | inhibition |
| --- | --- |
| O=C(OCCN=C1NS(=O)(=O)c2ccccc21)c1ccccc1F | 31.5% (inactive) |
| c1ccc(-c2nc(-c3ccccn3)no2)cc1 | 54.3% (active) |
| CC(C)c1ccc2c(c1)C1Cc3ccccc3C1N2 (centres undefined) | -15.3% (inactive) |
| O=C(COC(=O)C12CC3CC(CC(C3)C1)C2)Nc1ccccc1F | -23.3% (inactive) |
| CC(C)(C)c1nnc(N/N=C/c2ccccc2O)n(N)c1=O | -45.8% (inactive) |
| O=C(Oc1ccc2ccc(=O)oc2c1)C1CCCCC1 | -28.4% (inactive) |
| CCCCNC(=S)N(C)/N=C/c1ccccc1F | 12.5% (inactive) |
| CCCCC1S/C(=N/N=C/c2ccc(OC)cc2)N(Cc2ccc(OC)cc2)C1=O (centres undefined) | 75.2% (active) |
| CCSc1nnc(NC(=O)c2cccnc2)s1 | -21.5% (inactive) |
| CCn1nc(C)cc1-c1nnc(Sc2ncc([N+](=O)[O-])s2)n1C | 35.4% (active) |
| O=C(Nc1ccccc1)c1c(F)cccc1F | -2.4% (inactive) |
| CCc1cccc2c(C(=O)COC(=O)C3=NNC(=O)CC3)c[nH]c12 | -12.4% (inactive) |
| O=C1CC(c2ccc(F)cc2)C2=C(CCCC2=O)N1 (centres undefined) | -5.5% (inactive) |
| COC(=O)c1ccc(NC(=O)CNC(=O)C2CCCCC2)cc1 | -20.7% (inactive) |
| Cc1nc2nc(-c3ccc(Cl)cc3)cn2nc1C | -11.9% (inactive) |
| COc1ccc(CCNC(=O)C2CC(=O)N(C3CCCCCCC3)C2)cc1OC (centres undefined) | -23.8% (inactive) |
| Cc1cc(C(=O)CSc2nnnn2-c2ccccc2)c(C)n1CCc1ccccc1 | -52.2% (inactive) |
| O=C(NC1CCN(S(=O)(=O)c2cccc(F)c2)CC1)c1ccc(F)cc1 | -9.7% (inactive) |
| O=C(Nc1ccc(S(=O)(=O)Nc2nccs2)cc1)c1ccc(F)cc1 | -13.9% (inactive) |
| COc1cc(/C=N/NC(=O)C(=O)NCc2cccnc2)cc(OC)c1OC | -15.5% (inactive) |
| c1ccc(CSc2nnc(Cc3ccccn3)o2)cc1 | -32.5% (inactive) |
| Oc1cccc(/C=N/Nc2cccc3cccnc23)c1 | -66.8% (inactive) |
| O=C1CC(N(CCc2ccccc2)C(=S)Nc2ccccc2)C(=O)N1c1ccc(Br)cc1 (centres undefined) | -50% (inactive) |

| Compound | inhibition |
| --- | --- |
| Cc1ccc(-c2nc(-c3ccccn3)no2)cc1Cl | 71.4% (active) |
| COc1ccc(C(C)(C)C)cc1NC(=O)CCNC(=O)c1ccco1 | -35.1% (inactive) |
| CCc1ccc(CNC(=O)CCS(=O)(=O)Cc2ccccc2F)cc1 | 3.9% (inactive) |
| CCOC(=O)[C@@H]1[C@H]2COc3ccc(Br)cc3[C@H]2N2C(=O)N(c3ccc(C)cc3)C(=O)[C@]12C | -18.3% (inactive) |
| CCOc1ccccc1N1CC(C(=O)N2CCc3ccccc32)CC1=O (centres undefined) | 17.6% (inactive) |
| CCOC(=O)C1CCN(S(=O)(=O)c2ccc(C)c(C)c2)CC1 | -13.2% (inactive) |
| CSc1nnc2c3cc(F)ccc3n(Cc3ccccc3)c2n1 | -1.5% (inactive) |
| Cc1ccccc1Cn1nc(C)c(NC(=O)/C=C/c2cnn(C)c2C)c1C | -19.1% (inactive) |
| COc1ccc(CC(=O)OCC(=O)NCCc2ccccc2)cc1OC | -25.2% (inactive) |
| Cc1cc(OCC(=O)NCCc2cccc(F)c2)c2c(C)cc(=O)oc2c1 | 21.7% (inactive) |
| O=C(CNC(=S)N(CCCN1CCOCC1)Cc1cccs1)NCc1ccc(Cl)cc1 | -16.7% (inactive) |
| Cc1ccc(-n2[nH]c(=O)c3cccnc32)cc1 | 4.2% (inactive) |
| CCn1c(SC)nnc1-c1nnc(SC)n1CC | -5.7% (inactive) |
| CN(C)CCCn1c(N)c(C#N)c2nc3ccccc3nc21 | 5.6% (inactive) |
| CCc1cccc(NC(=O)c2sc3nc4n(c(=O)c3c2C)CCC4)c1 | -29.9% (inactive) |
| O=C(CCl)Nc1cccc(S(=O)(=O)NC2=NCCC2)c1 | 64.9% (active) |
| CN(CCc1ccccn1)C1CCCN(S(=O)(=O)c2ccccc2)C1 (centres undefined) | -25.2% (inactive) |
| c1ccc(-c2ccc(-c3nc(-c4ccccn4)no3)cc2)cc1 | 99.9% (active) |
| COc1cc(/C=C/c2ccc3c(Br)cc(Br)c(O)c3n2)ccc1O | 79.9% (active) |
| CCN(CC1CCCN(CCc2cccc(F)c2)C1)C(=O)c1ccc(CSC)o1 (centres undefined) | -11% (inactive) |
| Nc1c(Cl)ncnc1N/N=C/c1ccc(O)cc1 | -9% (inactive) |
| CCOc1ccc(OCC)c(N=c2oc3c(C)ncc(CO)c3cc2C(N)=O)c1 | 23.3% (inactive) |
| CCN(CC(=O)Nc1ccc(NC(C)=O)cc1)C(=O)/C=C/c1cn(-c2ccccc2)nc1-c1ccc(C)cc1 | 15.8% (inactive) |

| Compound | inhibition |
| --- | --- |
| Cc1ccc(C(=O)N/C(=C\c2cccc([N+](=O)[O-])c2)C(=O)OCN2C(=O)c3ccccc3C2=O)cc1 | -36.4% (inactive) |
| Cc1ccc(SCC(=O)NC2CCCCCC2)cc1 | -50.8% (inactive) |
| O=C(CN1CCCCC1)Nc1ccc(N2CCCCCC2)cc1 | -21% (inactive) |
| O=C(Nc1sc2c(c1C(=O)O)CCC2)c1ccccc1 | 26.9% (inactive) |
| CCc1c(C)c(C#N)c2nc3ccccc3n2c1N(C)C | 2% (inactive) |
| O=C(CSc1nnc(-c2cccnc2)n1Cc1ccccc1)NCc1ccco1 | 8.8% (inactive) |
| CCOc1ccc(C(=O)CCN2CCCCCC2)cc1 | 70.2% (active) |
| O=C(Nc1ccc(Cl)c(Cl)c1)Nc1nnc(-c2ccncc2)s1 | -26.4% (inactive) |
| CC(=O)c1ccc(-n2nncc2C(C)(C)C)cc1 | 60.5% (inactive) |
| Cc1nc(Cl)c(C(=O)NCc2ccccc2)c(C)c1[N+](=O)[O-] | -6.1% (inactive) |
| Cc1c(NS(=O)(=O)c2ccc3c(c2)NC(=O)CC(=O)N3)cccc1[N+](=O)[O-] | -6.1% (inactive) |
| N#Cc1c(NC(=O)CSc2nnc(-c3ccccc3O)n2-c2ccccc2)sc2c1CCCC2 | -23.8% (inactive) |
| COc1ccc(NC(=O)CCn2cc(C)c3ccccc32)cc1 | -5.7% (inactive) |
| CC(C)Cn1c(N)c(C(=O)COC(=O)c2ccccc2Cl)c(=O)n(C)c1=O | -12.9% (inactive) |
| CCN(CC)CCCNC(=O)C1c2ccccc2C(=O)N(CCOC)C1c1ccc(F)cc1 (centres undefined) | -40.8% (inactive) |
| CN(C)/C=C1\N=C(c2cccnc2Oc2ccc(Cl)cc2)OC1=O | -11.9% (inactive) |
| CN1C(=O)S/C(=C/c2cccnc2)C1=O | -3.3% (inactive) |
| CCOc1ccc(CCNC(=O)c2cc3sccc3n2CC)cc1OCC | 49.7% (active) |
| CC1(C)CC(N2CCCC2)=CC(=[N+]2CCCC2)C1 | 27.8% (inactive) |
| O=C(Nc1ccccc1)Nc1cc(OCC(F)(F)F)cc(OCC(F)(F)F)c1 | -5.2% (inactive) |
| CSc1nc2c(c(=O)[nH]1)CCCC2 | -21.3% (inactive) |
| O=C(c1ccc(F)cc1)N1CCN(c2ccc([N+](=O)[O-])c(N3CCOCC3)c2)CC1 | -17.8% (inactive) |
| O=C(c1cc2sccc2n1Cc1ccccc1)N1CCCc2ccccc21 | 34.8% (active) |

| Compound | inhibition |
| --- | --- |
| COc1ccc(-c2nc(C#N)c(N3CCN(c4cccc(Cl)c4)CC3)o2)cc1OC | 5.2% (inactive) |
| CCOC(=O)c1c(-c2ccccc2)csc1N1C(=O)Nc2ccccc2N1O | -27.8% (inactive) |
| Cc1ccc(OCc2cc(C(=O)NCc3cc(F)ccc3C)no2)cn1 | -13.5% (inactive) |
| O=C(Nc1ccc(-c2nc3ccccc3o2)cc1)c1cccnc1 | -1.6% (inactive) |
| Cn1c(=O)c2c(nc(SCC(=O)NCC3CCCO3)n2Cc2ccc(F)cc2)n(C)c1=O (centres undefined) | -8.2% (inactive) |
| Cn1c(SCC(=O)NC2CCCCC2)nnc1-c1cccc(N)c1 | 46.1% (active) |
| O=C(O)/C=C\C(=O)NNC(=O)c1cc(-c2ccccc2)n[nH]1 | -10% (inactive) |
| O=C1c2ccccc2C(=O)C12OC2c1ccc(Cl)cc1 (centres undefined) | 81.6% (active) |
| CCn1c(=O)c(C(=O)Nc2ccccc2S(N)(=O)=O)c(O)c2ccccc21 | -15.7% (inactive) |
| CCN(CC)c1ccc(C(=O)NC(=S)N2CCN(Cc3ccc4c(c3)OCO4)CC2)cc1 | -0.4% (inactive) |
| CC(=O)c1c(C)nn(CC(O)COc2ccc3ccccc3c2)c1C (centres undefined) | -16.4% (inactive) |
| S=c1nc(NCCc2ccccc2Cl)c2ccccc2[nH]1 | -4% (inactive) |
| Cn1c(Oc2ccc(Cl)cc2)c(C=O)c2ccccc21 | 22.8% (inactive) |
| CC(NC(=O)CCc1c[nH]c2ccccc12)c1ccccc1 (centres undefined) | -38.3% (inactive) |
| O=C(CN1C2=NCCN2c2ccccc21)c1ccc(Br)cc1 | 6.8% (inactive) |
| O=C(/C=C/c1ccc([N+](=O)[O-])cc1)Nc1ncc([N+](=O)[O-])s1 | 54.9% (active) |
| CC(C)C1Nc2ccc(C(=O)NC3CCCCC3)cc2NC1=O (centres undefined) | -43.7% (inactive) |
| Cc1cc(OCCCCn2ccnc2)cc(C)c1Cl | -18.7% (inactive) |
| O=C(CCl)N(Cc1cccc([N+](=O)[O-])c1)c1cccc(Cl)c1 | 101% (active) |
| OC1CCCN(CC(O)c2ccccc2)C1 (centres undefined) | -32.3% (inactive) |
| COc1cccc(CN2CCNC(=O)C2CC(=O)N(C)C2CCCCC2)c1 (centres undefined) | -1.2% (inactive) |
| NCC(=O)c1cccc2ccc[n+]([O-])c12 | -2.6% (inactive) |
